# Source: PubChem BioAssay AID1839 (Johns Hopkins Ion Channel Center, 2009)
# Out of some 2,400 compounds screened, about 220 (9.2%) were called active. Shown is part of a subset that was picked to be rich in actives. A number with no mark means an inactive call.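 Rule for the calls: active = signal change above the mean of dofetilide-free buffer controls plus 3 SD, so a positive margin; inactive = the rest.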
# Assay: nonspecific flux effects in parental CHO-K1, confirmation, counter-screen for hERG block protection project, cell-based, CHO-K1 parental line, FluxOR thallium flux (AID 1839);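 note: compounds applied alone with no dofetilide to cells lacking hERG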
# Details: CHO-K1 parental cells, FluxOR thallium flux fluorescence; at 10 µM
row,Structure (SMILES),"signal change vs control minus 3*SD hit threshold (margin above threshold, higher = more increase)"
1,O=C(O)Cc1cc(I)c(Oc2ccc(O)c(I)c2)c(I)c1,7.3% (active)
2,CC(=O)Oc1c(-c2ccco2)oc2ccccc2c1=O,-12.5%
3,Cc1nc(NCc2cccnc2)c2c3c(sc2n1)CC(C)CC3 (stereo not given),5.6% (active)
4,O=c1c(O)c(-c2ccc3c(c2)OCO3)oc2ccccc12,-10.8%
5,CCOC(=O)c1sc2nc(C)[nH]c(=S)c2c1C,-9.2%
6,NC(=O)[C@@H]1CCCN1Cc1nc(Cc2ccccc2Cl)no1,-33.1%
7,Cn1c(=O)c(-c2cc(=O)[nH][nH]2)c(O)c2ccccc21,-23.6%
8,Cc1ccc(NC(=O)C2C3CCC(O3)C2C(=O)O)cc1C (stereo not given),-26%
9,Cc1[nH]c(=S)sc1Cc1ccc(Cl)c(Cl)c1,-29.6%
10,CCc1c(C)sc(NC(=O)CN2CCN(C(=O)c3ccco3)CC2)c1C(=O)OC,-35.4%
11,Cc1nonc1CN(C)C(=O)c1ccc(OC2CCN(Cc3ccccn3)CC2)cc1,-22.2%
12,Cc1sc2ncnc(SCC(=O)NC(=O)c3cccn3C)c2c1C,-30.1%
13,CSc1nc2c(c(=O)[nH]1)C(c1ccc(Br)cc1)CC(=O)N2 (stereo not given),-22.1%
14,CCOC(=O)Cc1csc(NC(=S)NC(=O)c2ccccc2C)n1,-13.6%
15,COc1ccccc1C(=O)NNC(=O)C(=O)NCc1ccccc1,3.6% (active)
16,CC1Cc2ccccc2N1C(=S)NC(=O)c1ccco1 (stereo not given),-28.6%
17,Cc1ccc(C(=O)NC(=S)N(C)Cc2ccccc2)cc1,-19.2%
18,Cc1cccc(NC(=S)c2nc3ccccc3s2)c1,-28.6%
19,CC(C)(C)C1(O)CC(C(F)(F)F)=NN1C(=O)Cc1ccc([N+](=O)[O-])cc1 (stereo not given),-27%
20,O=C(Nc1cccnc1)c1cc(-c2cccs2)on1,-26.5%
21,COc1cccc(C(=O)NNC(=O)C(=O)Nc2ccc(C)cc2)c1,28.8% (active)
22,COc1ccccc1C(=O)Nc1ccnn1C1CCN(C(=O)c2ccoc2C)CC1,-41.5%
23,C=CCNC(=O)c1onc(CSc2ccc(OC)cc2)c1C(=O)O,-35.4%
24,COc1ccc(OC)c(NC(=S)NC(=O)c2ccc(Br)o2)c1,-21.4%

row,Structure (SMILES),"signal change vs control minus 3*SD hit threshold (margin above threshold, higher = more increase)"
1,CCOC(=O)N1CCN(C(=O)c2ccc(C)c(S(=O)(=O)Nc3ccccc3)c2)CC1,-15%
2,Cc1ccc(-c2n[nH]c(=S)nc2-c2ccc(C)cc2)cc1,-27.5%
3,Cc1cc(C)c(NC(=O)C2CC3CCC2C3)c(C)c1 (stereo not given),-16.2%
4,CCCSc1cc(NCCOC(C)=O)c([N+](=O)[O-])c2nonc12,-28.6%
5,COc1ccc(C(=O)CC(=O)C(=O)Nc2ccccc2)cc1,-20.3%
6,CCc1ccc(NC(=O)C(=O)NNC(=O)COc2cccc(OC)c2)cc1,-13.5%
7,COc1nnc(-c2ccc(C)c(S(=O)(=O)NC(C)(C)CO)c2)c2ccccc12,-25.8%
8,O=c1c2cc(Br)ccc2nc(-c2ccccc2)n1O,5.2% (active)
9,CC(C)(C)c1cc(C(=O)NNC(=O)c2ccc(Cl)cc2)no1,-1.2%
10,C[n+]1ccccc1COc1ccc(C(C)(C)C)cc1,-20.4%
11,CNc1nc(N)nc(OC(C(F)(F)F)C(F)(F)F)n1,-25.1%
12,O=C(O)CSc1nc2ccccc2nc1Cc1ccccc1F,-22.7%
13,COC(=O)CC1C(=O)NCCN1C(=S)NC(=O)c1sc2ccccc2c1Cl (stereo not given),-17.8%
14,Cc1ccc(C(=O)CC(=O)c2ccccc2C)c(O)c1,-34%
15,Cc1cccc(NC(=O)CN2C(=O)S/C(=C\c3ccc(-c4cccc(C(=O)O)c4C)o3)C2=O)c1,-29.7%
16,CC1(C)CC2CC(C)(CN2C(=S)NC(=O)c2ccccc2Cl)C1 (stereo not given),-14.7%
17,CC(C)CCn1c(=S)[nH]c2ncccc2c1=O,-18.3%
18,N#Cc1cccc(NC(=O)c2nc(-c3ccccc3)n(-c3ccccc3)n2)c1,-41.8%
19,O=C(O)CN1C(=O)c2ccc(Oc3ccc4c(c3)C(=O)N(CC(=O)O)C4=O)cc2C1=O,-18.4%
20,O=C(COc1ccc(Cl)cc1)NNC(=O)C(=O)NC1CCCCC1,-26.3%
21,O=C(CCC(=O)Nc1ccccc1)NNC(=O)c1ccco1,-34.1%
22,COc1ccc(-n2nc(C)cc2Nc2ccccc2C(=O)O)cc1,0.3% (active)
23,NC(=O)C1CCN(C(=O)c2cc3c(s2)CCCC3)CC1,-20.8%
24,CCOC(=O)C1=C(N)Oc2cc(O)ccc2C1c1cccnc1 (stereo not given),-22.5%

row,Structure (SMILES),"signal change vs control minus 3*SD hit threshold (margin above threshold, higher = more increase)"
1,Cc1cc(C(=O)NNC(=O)c2cccs2)nn1C(C)(C)C,-25.3%
2,Cc1occc1C(=O)NNC(=S)NC(=O)COc1ccc(Cl)cc1Cl,-23.7%
3,CC(C)Sc1nc2ccccc2n2cnnc12,-29.7%
4,CCCN1C(=O)/C(=C/c2ccc(C)s2)NC1=S,33.6% (active)
5,CCOc1ccc(NC(=S)NC(=O)c2ccco2)cc1,-15.7%
6,S=c1[nH]c2ccccc2c2ccccc12,-25%
7,CCOc1ccc2[nH]c(=O)c(CN(Cc3ccc(C)cc3)C(=O)N3CCCC3)cc2c1,-28%
8,CCOC(=O)NC(=O)/C(C#N)=N\Nc1ccc(Cl)cc1,-36.7%
9,C=CCn1c(=S)[nH]c2ccc(Br)cc2c1=O,-17.4%
10,O=C(N/N=C/c1cc(Cl)ccc1O)c1ccccc1Br,-21.5%
11,Cc1c(OC(C)C(=O)NCCN2CCOCC2)ccc2c3c(c(=O)oc12)CCC3 (stereo not given),-28.3%
12,CC(C)CSC1=NSC2=NC(=O)/C(=C\c3ccccc3)C(=N)N12,-21.5%
13,O=C(CCN1C(=O)/C(=C\C=C\c2ccccc2)SC1=S)Nc1cccc(C(=O)O)c1,-27.2%
14,O=C1CSC(=S)N1/N=C/c1cc(Br)ccc1O,-42.6%
15,COc1ccc(C(=O)NNC(=O)C(=O)NC2CCCCC2)cc1,-33.5%
16,O=C(NC(=S)Nc1nc(-c2ccc([N+](=O)[O-])cc2)cs1)c1ccco1,1% (active)
17,O=c1c2cc(Br)ccc2nc(-c2cccc(C(F)(F)F)c2)n1O,69.7% (active)
18,CCSc1nc(=S)cc(C)[nH]1,26.3% (active)
19,O=C(NC(=S)NC1CCCc2ccccc21)c1ccco1 (stereo not given),-14.2%
20,CC1CN(S(=O)(=O)c2ccc(-c3nc4ccccc4s3)cc2)CC(C)O1 (stereo not given),-8.4%
21,c1ccc(-c2ccc(-c3ccncn3)cc2)cc1,-28.8%
22,CSc1nc(=S)cc(C)[nH]1,-16.8%
23,CCN(CC)C(=S)NC(=O)c1ccc(OC)c(Br)c1,-18.8%
24,NC(=O)CSc1nc2ccccc2c(=O)n1CCc1ccccc1,-28.3%

row,Structure (SMILES),"signal change vs control minus 3*SD hit threshold (margin above threshold, higher = more increase)"
1,CNC(=S)N/N=C/c1cc(Br)cc(Br)c1O,-14.8%
2,O=c1c(-c2ccccc2)nc(-c2ccccc2)cn1O,27.1% (active)
3,Cc1cccc(NC(=O)CN2C(=O)S/C(=C\c3cccn3-c3cccc(C(=O)O)c3)C2=O)c1,-27.2%
4,COc1cc(Br)cc(C=Nc2cccc(C(F)(F)F)c2)c1O,-8.3%
5,Cc1c(C)c2ccc(OCC(=O)N[C@@H](Cc3ccccc3)C(=O)O)cc2oc1=O,-15.2%
6,COCCn1c(=S)[nH]c2sc3c(c2c1=O)CCC(C)C3 (stereo not given),18.3% (active)
7,O=C(NC(=S)N1CCCc2ccccc21)c1ccc(Br)cc1,-8.9%
8,COc1cc(OC)cc(C(=O)NC(=S)N(Cc2ccccc2)C(C)C)c1,-1.3%
9,CCc1ccc(C(C)NC(=O)C2CCCC2)cc1 (stereo not given),-18.1%
10,CC(=O)NC1C(Oc2ccccc2C)OC(CO)C(O)C1O (stereo not given),-23.9%
11,COc1ccc(OCC(=O)NNC(=O)C(=O)Nc2cc(OC)ccc2OC)cc1,-1.8%
12,S=c1nc[nH]c2c1sc1nc(N3CCOCC3)c3c(c12)CCCC3,1.1% (active)
13,CCc1ccc(/C=C/C(=O)C2C(=O)c3ccccc3C2=O)cc1,15.2% (active)
14,CC(C)(C)NC(=O)C(=O)NNC(=O)c1ccc(C(C)(C)C)cc1,1.9% (active)
15,CSc1nc(C)c(Cc2ccccc2)c(=O)[nH]1,-30.6%
16,NC(=O)c1nn2c(C(F)(F)F)cc(-c3ccccc3)nc2c1Br,-26%
17,CC(=O)c1c(C)c2c(n1CCN(C)C)CCCC2,-15.9%
18,Cn1c(O)c(N=Nc2nc(-c3ccccc3)cs2)c2ccccc21,31.7% (active)
19,CCOc1ccc(-c2c(=O)n(O)c3ccccc3[n+]2[O-])cc1,19.7% (active)
20,CCOCCCn1c(=S)[nH]c2cc(C(=O)NCCOC)ccc2c1=O,-21.5%
21,CC(=O)Nc1ccc(S(=O)(=O)NC2(C(F)(F)F)C(=O)Nc3c2c(=O)[nH]c(=O)n3C)cc1 (stereo not given),-24.3%
22,Cc1cc(-c2cccc(Br)c2)c(C#N)c(N)n1,-34.5%
23,CCc1ccc(NC(=O)C(=O)NNC(=O)c2cccs2)cc1,18.1% (active)
